Molecules are shown by their SMILES. Inconclusive results are not listed. Entries that show only a call come without a potency. Calls of active or inactive are those of the source. Unless noted, calls follow the shape of the full dose curve.

Chain of D(2) dopamine receptor (Homo sapiens) (P14416 whole entry, looked up): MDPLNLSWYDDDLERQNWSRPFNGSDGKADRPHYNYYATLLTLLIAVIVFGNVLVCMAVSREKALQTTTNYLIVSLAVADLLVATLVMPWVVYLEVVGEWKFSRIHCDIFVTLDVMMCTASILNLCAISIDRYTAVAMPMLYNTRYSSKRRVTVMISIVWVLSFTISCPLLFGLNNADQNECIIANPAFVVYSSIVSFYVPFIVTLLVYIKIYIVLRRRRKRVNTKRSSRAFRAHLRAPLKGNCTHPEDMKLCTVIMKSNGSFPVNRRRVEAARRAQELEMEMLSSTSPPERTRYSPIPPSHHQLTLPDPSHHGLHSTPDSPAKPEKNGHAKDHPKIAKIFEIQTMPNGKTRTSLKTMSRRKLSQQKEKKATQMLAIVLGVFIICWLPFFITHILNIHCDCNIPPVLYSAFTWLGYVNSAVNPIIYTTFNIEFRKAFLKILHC
Chain of Beta-2 adrenergic receptor (Homo sapiens) (P07550 whole entry, looked up): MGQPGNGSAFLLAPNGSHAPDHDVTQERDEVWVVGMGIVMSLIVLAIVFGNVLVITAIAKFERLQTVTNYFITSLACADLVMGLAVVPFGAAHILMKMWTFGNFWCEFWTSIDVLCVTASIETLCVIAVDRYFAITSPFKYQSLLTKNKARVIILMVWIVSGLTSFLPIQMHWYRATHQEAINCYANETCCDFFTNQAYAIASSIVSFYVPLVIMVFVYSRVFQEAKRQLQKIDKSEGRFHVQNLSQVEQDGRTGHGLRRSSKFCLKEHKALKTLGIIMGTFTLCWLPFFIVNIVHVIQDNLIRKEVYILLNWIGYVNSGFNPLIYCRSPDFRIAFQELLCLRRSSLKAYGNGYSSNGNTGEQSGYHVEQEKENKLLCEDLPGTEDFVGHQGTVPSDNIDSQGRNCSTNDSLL

The first assay has as its target Beta-2 adrenergic receptor (Homo sapiens) (UniProt P07550). The assay can be described thus: Adrenergic beta2 receptor (ADRB2) small molecule agonists, cell-based qHTS assay (AID 1963593).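 Also: CHO cells stably overexpressing human ADRB2.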 Conditions: CHO-ADRB2 cells, cAMP HTRF, 30 min; series mostly up to 92.4 µM. In outline:
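CHO cells stably over-expressing ADRB2 were plated overnight at 37C, then dosed with compounds plus a stimulation mix containing 100uM IBMX and 25uM Ro-20-1724 for 0.5hr at room temperature. cAMP was measured by HTRF competition, 1hr.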
Background: Quantitative high-throughput screening tests each substance at several concentrations.
As to `COCCCOc1ccnc(CS(=O)c2nc3ccccc3[nH]2)c1C` (stereo not drawn), the Potency entry is “inactive”.
`C[C@H]1C[C@H](O)c2ccsc2S1(=O)=O`: the Potency result was “inactive”.
Take `CC1=CCC(C(C)(C)O)CC1` (stereo not drawn): the Potency entry was “inactive”.
Take `CCC(C)=O`: the Potency entry was “inactive”.
Consider `N=c1nc(N2CCCCC2)cc(N)n1O`, for which the Potency entry is “inactive”.
For the molecule `COc1ccc2c(c1)CCCC2=O`, the Potency result was “inactive”.
On the same count and under the same terms, under `CC1=CCC(O)(C(C)C)CC1` (stereo not drawn) stands “inactive”; under `CCCCCCCC(=O)[O-].CCCCCCCC(=O)[O-].[Zn+2]`, “inactive”; under `Nc1nc(N)c2nc(-c3ccccc3)c(N)nc2n1`, “inactive”.
For `c1coc(CNc2ncnc3nc[nH]c23)c1`, the Potency entry is “inactive”.
For `CC1=C(O)C(=O)C(C)O1` (stereo not drawn), the Potency result was “inactive”.
Still for that read-out and setting: the same measure for `Cc1[nH]cnc1-c1ccc(Cl)cc1`: “inactive”.
Turning to `Oc1ccc(Cl)cc1Sc1cc(Cl)ccc1O`, the Potency result is “inactive”.
As for `CCCC1O[C@@H]2C[C@H]3[C@@H]4CCC5=CC(=O)C=C[C@]5(C)[C@H]4[C@@H](O)C[C@]3(C)[C@]2(C(=O)CO)O1` (stereo partly drawn), the Potency entry is “inactive”.
As to `C1C[C@@H]2[C@H]3CC[C@H](C3)[C@@H]2C1`, the Potency entry was “inactive”.
Turning to `Cc1c(C)c2c(c(C)c1O)CCC(C)(COc1ccc(CC3SC(=O)NC3=O)cc1)O2` (stereo not drawn), the Potency entry is “inactive”.
Turning to `Cc1nc2ccccc2s1`, the Potency result was “inactive”.
The same measure, in the same setting: under `COCCOCCOCCOCCOCCO` stands “inactive”.
For the molecule `O=C(O)c1cc(-c2ccccc2)nc2ccccc12`, the Potency entry is “inactive”.
The same measure, in the same setting: under `COc1cc(C(=S)N2CCOCC2)ccc1O` stands “inactive”.
With `O=C(O)CCCCCCCCCCCC(=O)O`, the Potency result is “inactive”.
`COC(=O)CCCCC(=O)O`: the Potency entry was “inactive”.
Still for that read-out and setting: under `O=C(O)c1cc(O)c(O)c(O)c1` stands “inactive”.
For the molecule `O=C(O)CSCC(=O)NC1CCSC1=O` (stereo not drawn), the Potency result was “inactive”.

A further assay concerns the target D(2) dopamine receptor (Homo sapiens) (UniProt P14416). As to the kind of experiment: Dopamine D2 receptor (DRD2) small molecule agonists, cell-based qHTS assay (AID 1963594). Also: nearly all actives have a fitted effect of over 35% in size. Particulars: HEK293-DRD2 cAMP HTRF, agonist mode, 30 min; series mostly up to 92.4 µM. Summed up:
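HEK293 cells stably expressing human DRD2, pre-treated with PDE inhibitor Ro20-1724 (0.1 mM final) and compound 10 min at room temperature, then stimulated with NKH477 (200nM […]) for 30 min. cAMP read by HTRF (665/620 nm).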
Consider `Cc1cc(CCC(=O)OCCOCCOCCOC(=O)CCc2cc(C)c(O)c(C(C)(C)C)c2)cc(C(C)(C)C)c1O`, for which the Potency entry is “inactive”.
The same measure, in the same setting: under `COCCCOc1ccnc(CS(=O)c2nc3ccccc3[nH]2)c1C` (stereo not drawn) stands “inactive”.
As to `CC(C)(c1ccc(O)cc1)c1ccc(O)cc1`, the Potency entry is “inactive”.
On the same count and under the same terms, under `C[Si](C)O[Si](C)(C)O[Si](C)(C)O[Si](C)C` stands “inactive”.
On the same count and under the same terms, under `C[C@H]1C[C@H](O)c2ccsc2S1(=O)=O` stands “inactive”; under `CC1=CCC(C(C)(C)O)CC1` (stereo not drawn), “inactive”.
Still for that read-out and setting: the same measure for `CCC(C)=O`: “inactive”; for `N=c1nc(N2CCCCC2)cc(N)n1O`: “inactive”.
As to `COc1ccc2c(c1)CCCC2=O`, the Potency result was “inactive”.
For `CC1=CCC(O)(C(C)C)CC1` (stereo not drawn), the Potency result was “inactive”.
`CCCCCCCC(=O)[O-].CCCCCCCC(=O)[O-].[Zn+2]`: the Potency result was “inactive”.
With `Nc1nc(N)c2nc(-c3ccccc3)c(N)nc2n1`, the Potency entry was “inactive”.
On the same count and under the same terms, under `COC(=O)c1ccccc1C(=O)c1ccc(OCCN2CCCCC2)cc1` stands “inactive”; under `c1coc(CNc2ncnc3nc[nH]c23)c1`, “inactive”; under `CC1=C(O)C(=O)C(C)O1` (stereo not drawn), “inactive”.
As to `Cc1[nH]cnc1-c1ccc(Cl)cc1`, the Potency entry was “inactive”.
For the molecule `C1CCCC1`, the Potency entry was “inactive”.
As to `CCCC(=O)CC`, the Potency result was “inactive”.
Take `Oc1ccc(Cl)cc1Sc1cc(Cl)ccc1O`: the Potency result is “inactive”.
Regarding `CCOCOCC`, the Potency result is “inactive”.
`CCCC1O[C@@H]2C[C@H]3[C@@H]4CCC5=CC(=O)C=C[C@]5(C)[C@H]4[C@@H](O)C[C@]3(C)[C@]2(C(=O)CO)O1` (stereo partly drawn): the Potency entry was “inactive”.
Consider `C1C[C@@H]2[C@H]3CC[C@H](C3)[C@@H]2C1`, for which the Potency entry was “inactive”.
As for `CC(C)C(=O)c1ccccc1`, the Potency entry is “inactive”.
In the case of `Cc1c(C)c2c(c(C)c1O)CCC(C)(COc1ccc(CC3SC(=O)NC3=O)cc1)O2` (stereo not drawn), the Potency result was “inactive”.
Regarding `Cc1nc2ccccc2s1`, the Potency result was “inactive”.
Turning to `COCCOCCOCCOCCOCCO`, the Potency entry was “inactive”.
As for `O=C(O)c1cc(-c2ccccc2)nc2ccccc12`, the Potency entry was “inactive”.
On to `COc1cc(C(=S)N2CCOCC2)ccc1O`, for which the Potency result was “inactive”.
Regarding `O=C(O)CCCCCCCCCCCC(=O)O`, the Potency result is “inactive”.
As to `O=S(=O)(O)c1cccc2ccccc12`, the Potency result is “inactive”.
As for `COC(=O)CCCCC(=O)O`, the Potency result is “inactive”.
Take `CN(CCOc1ccc(CC2SC(=O)NC2=O)cc1)c1ccccn1` (stereo not drawn): the Potency result is “inactive”.
Take `O=C(c1ccc(O)cc1O)c1ccc(O)cc1O`: the Potency entry was “inactive”.
Turning to `O=C(CCNNC(=O)c1ccncc1)NCc1ccccc1`, the Potency entry was “inactive”.
On the same count and under the same terms, under `O=C(O)c1ccc(CO)o1` stands “inactive”; under `O=C(O)CSCC(=O)NC1CCSC1=O` (stereo not drawn), “inactive”.

Another assay shares this target. As to the kind of experiment: Dopamine D2 receptor (DRD2) small molecule antagonists, cell-based qHTS assay (AID 1963595; active = well fitted inhibition curve with a large enough effect in the signal ratio in the repeat runs, with a control signal flat; the % refers to the signal ratio). Particulars: HEK293-DRD2 cAMP HTRF antagonist mode; series mostly up to 92.4 µM. Summed up: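 DRD2-HEK293; 0.1 mM Ro20-1724; cpd 10 min RT; NKH477 200 nM + quinpirole 12 nM, 30 min RT; HTRF cAMP (cAMP-d2/anti-cAMP cryptate), 665/620 nm ratio after 1 h.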
`Cc1cc(CCC(=O)OCCOCCOCCOC(=O)CCc2cc(C)c(O)c(C(C)(C)C)c2)cc(C(C)(C)C)c1O`: the Potency result was “inactive”.
For the molecule `COCCCOc1ccnc(CS(=O)c2nc3ccccc3[nH]2)c1C` (stereo not drawn), the Potency result was “inactive”.
Regarding `CC(C)(c1ccc(O)cc1)c1ccc(O)cc1`, the Potency result was “inactive”.
For the molecule `C[Si](C)O[Si](C)(C)O[Si](C)(C)O[Si](C)C`, the Potency entry is “inactive”.
Still for that read-out and setting: the same measure for `C[C@H]1C[C@H](O)c2ccsc2S1(=O)=O`: “inactive”; for `CC1=CCC(C(C)(C)O)CC1` (stereo not drawn): “inactive”.
On the same count and under the same terms, the same measure for `N=c1nc(N2CCCCC2)cc(N)n1O`: “inactive”; for `CC1=CCC(O)(C(C)C)CC1` (stereo not drawn): “inactive”.
`CCCCCCCC(=O)[O-].CCCCCCCC(=O)[O-].[Zn+2]`: the Potency entry is “inactive”.
On the same count and under the same terms, the same measure for `Nc1nc(N)c2nc(-c3ccccc3)c(N)nc2n1`: “inactive”.
Take `COC(=O)c1ccccc1C(=O)c1ccc(OCCN2CCCCC2)cc1`: the Potency result was “inactive”.
For `CC1=C(O)C(=O)C(C)O1` (stereo not drawn), the Potency result was “inactive”.
With `C1CCCC1`, the Potency result is “inactive”.
On the same count and under the same terms, under `CCCC(=O)CC` stands “inactive”; under `Oc1ccc(Cl)cc1Sc1cc(Cl)ccc1O`, “inactive”.
In the case of `CCOCOCC`, the Potency entry was “inactive”.
On the same count and under the same terms, under `CCCC1O[C@@H]2C[C@H]3[C@@H]4CCC5=CC(=O)C=C[C@]5(C)[C@H]4[C@@H](O)C[C@]3(C)[C@]2(C(=O)CO)O1` (stereo partly drawn) stands “inactive”; under `CC(C)C(=O)c1ccccc1`, “inactive”.
Take `Cc1c(C)c2c(c(C)c1O)CCC(C)(COc1ccc(CC3SC(=O)NC3=O)cc1)O2` (stereo not drawn): the Potency result was “inactive”.
In the case of `Cc1nc2ccccc2s1`, the Potency result is “inactive”.
In the case of `O=C(O)c1cc(-c2ccccc2)nc2ccccc12`, the Potency result was “inactive”.
As for `O=C(O)CCCCCCCCCCCC(=O)O`, the Potency entry is “inactive”.
Same read-out and setting: the same measure for `O=S(=O)(O)c1cccc2ccccc12`: “inactive”; for `COC(=O)CCCCC(=O)O`: “inactive”.
Turning to `CN(CCOc1ccc(CC2SC(=O)NC2=O)cc1)c1ccccn1` (stereo not drawn), the Potency entry is “inactive”.
With `O=C(c1ccc(O)cc1O)c1ccc(O)cc1O`, the Potency entry is “inactive”.
Still for that read-out and setting: the same measure for `O=C(O)c1cc(O)c(O)c(O)c1`: “inactive”; for `O=C(O)c1ccc(CO)o1`: “inactive”.

Values taken from PubChem BioAssay (Tox21).
